Active and inactive are the calls of the source.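 The calls were made as follows, unless noted: active = NADPH fluorescence slope more negative than the mean of all samples by about 3 SD, 99.7% confidence; inactive = the rest.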
Columns and labels:
[1] = inhibitors of TNFa-induced NFkB p65 translocation, primary screen, imaging, HUVEC, MLSMR starter and 10KST1 sets (AID 438;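 active = inhibition above 20% together with a positive visual image hit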;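 also: compound added about 3h40 before a 20 min TNFalpha stimulation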;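 as to inhibition: signal is the nuclear over cytoplasmic p65 intensity ratio per well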); details: HUVEC TNFa-induced p65 nuclear translocation; cell count: measured here: nuclei count (cytotoxicity indicator), at 2.08 µM; inhibition: at 2 µM, stronger effect = higher value, 0% TNFa-plus-vehicle, 100% no-TNFa wells
[2] = inhibitors of mutant huntingtin aggregation, primary screen, imaging, exon1htt(103Q)mCFP cells, high-content imaging (AID 483;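 active = visual image review flags a hit and inhibition of aggregation exceeds 20%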;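 also: compound exposure lasted 3 days before fixation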;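 as to nuclei count: percent of the per-plate median nuclei count of sample wells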); details: exon1htt(103Q)mCFP cell line, aggregate imaging, at 2 µM; inhibition of aggregation: stronger effect = higher value; nuclei count: measured here: cell count, toxicity
[3] = inhibitors of E-selectin induction by TNFa, primary screen, imaging, HUVEC, immunofluorescence, MLSMR starter and 10KST1 sets (AID 487;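 active = visually confirmed hit in the image check and inhibition above 20%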;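 as to inhibition: signal is fraction of cell area covered by stained E-selectin grains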;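 as to nuclei count: 100% = median nuclei count of all wells on the same plate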); details: HUVEC TNFalpha-induced E-selectin immunofluorescence imaging, at 2 µM; inhibition: stronger effect = higher value; nuclei count: measured here: cell number, toxicity
[4] = DUSP6 inhibitors restoring Erk phosphorylation by chemical complementation, primary imaging in DUSP6-transfected HeLa (AID 609;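 active = compounds giving at least 50% inhibition in the cell-based MKP-3 phosphatase rescue imaging test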;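 as to inhibition: phospho-Erk level distribution per well compared with pooled transfected vehicle control wells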); details: HeLa MKP-3 transfected, phospho-Erk imaging KS statistic, at 10 µM, cells stimulated with TPA for 15 min
[5] = target: Dual specificity protein phosphatase 6 (Homo sapiens) (UniProt Q16828); experiment: as above; details: HeLa MKP-3 transfected, phospho-Erk imaging KS statistic; at 10 µM; stronger effect = higher value; cells stimulated with TPA for 15 min
[6] = target: Voltage-gated potassium channel subunit beta-2 (Rattus norvegicus) (UniProt P62483); experiment: KvBeta enzyme negative modulators, primary screen, biochemical, NADPH fluorescence (AID 622;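 active = fluorescence slope higher than the sample average by over 3 SD, cut at about -0.22 in these data, passing the limit was not always enough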;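 also: slope of raw intensity against log time taken from 70 to 1610 s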); details: recombinant KvBeta, 4-cyanobenzaldehyde reduction, at 10 µM, stronger effect = higher value
[7] = target: Voltage-gated potassium channel subunit beta-2 (Rattus norvegicus) (UniProt P62483); experiment: KvBeta positive modulators, primary screen, biochemical, NADPH fluorescence (AID 623); details: Recombinant KvBeta, NADPH fluorescence decrease slope, 10 min; at 10 µM; stronger effect = lower value;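 also: fluorescence intensity change per second fitted from 20 to 320 s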
[8] = target: Alpha-2C adrenergic receptor (Homo sapiens) (UniProt P18825); experiment: modulators of alpha2C/GIRK thallium flux, primary screen, cell-based, HEK293 alpha2C/GIRK1/2 (AID 624;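 active = fluorescence slope after compound addition differing from the mean of all screened samples at 99.7% confidence, in either direction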;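 also: slope of fluorescence ratio to pre-addition baseline per second over 15 to 24 s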); details: thallium flux BTC fluorescence, at 10 µM, actives lie on both sides
[9] = target: Muscarinic acetylcholine receptor M4 (Homo sapiens) (UniProt P08173); experiment: compounds altering M4/GIRK thallium flux, either direction, primary screen, M4 allosteric agonist project, cell-based, HEK293 M4/GIRK, BTC-AM (AID 625;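 active = fluorescence slope after compound addition differing from the mean of all tested samples at 99.7% confidence, mostly higher but some lower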;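 also: thallium influx through GIRK channels coupled to M4 in HEK293 cells with BTC-AM dye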); details: at 10 µM, actives lie on both sides
[10] = inhibitors of larval lipid processing in zebrafish, primary screen, whole organism, PED6 fluorescence, gall bladder and intestine (AID 686;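 active = a full or partial loss of lipid-probe fluorescence in the fish gall bladder, intestine or both, judged by eye; inactive = no fluorescence loss, or compound toxic to the fish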;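 also: larvae 5 to 7 days old with five fish per well; signal comes from phospholipase A2 cleavage of quenched PED6 carried via bile; overnight exposure to compound and PED6 before scoring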); details: Zebrafish larvae PED6 lipid processing, fluorescence scoring; screened at 20 µM (by protocol)
[11] = inhibitors of Chlamydomonas gravitaxis, primary screen, whole organism, Chlamydomonas reinhardtii, WT vs cilia-less mutant, absorbance, 96-well (AID 463189;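 active = inhibition at or above 50% relative to wild type and mutant plate controls; inactive = inhibition below 50%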;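 also: 0% = wild type cc124 cells in DMSO and 100% = ciliumless bld1 mutant cells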); details: OD600 absorbance, 2 days, at 10 µM, stronger effect = higher value
[12] = inhibitors of Sendai virus-induced IRF3 signaling, primary screen, TLR/RLR signaling modifier project, cell-based, Sendai virus stimulus, luciferase, 10K MLSCN set (AID 602276;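 active = inhibition at or above 50% at 10 µM; inactive = inhibition below 50%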;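 also: firefly luciferase from ISG56 promoter only with Renilla not read in this screen; 0% = Sendai virus plus DMSO and 100% = medium plus DMSO without virus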); details: HEK293 RL24 IRF3 luciferase reporter, at 10 µM, stronger effect = higher value
[13] = inhibitors of poly I:C-induced TLR3 signaling, primary screen, cell-based, poly I:C stimulus, luciferase, 10K MLSCN set (AID 602277;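 active = inhibition of the reporter signal at or above 50%; inactive = inhibition below 50%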); details: HEK293-TLR3 RL24 IRF3 luciferase reporter, at 10 µM, stronger effect = higher value
[14] = measured here: cell density z-score
[15] = measured here: nuclear c-Myc green intensity z-score
[16] = measured here: nuclear pErk red intensity z-score, stronger effect = higher value

Chain of Muscarinic acetylcholine receptor M4 (Homo sapiens) (P08173 whole entry, looked up): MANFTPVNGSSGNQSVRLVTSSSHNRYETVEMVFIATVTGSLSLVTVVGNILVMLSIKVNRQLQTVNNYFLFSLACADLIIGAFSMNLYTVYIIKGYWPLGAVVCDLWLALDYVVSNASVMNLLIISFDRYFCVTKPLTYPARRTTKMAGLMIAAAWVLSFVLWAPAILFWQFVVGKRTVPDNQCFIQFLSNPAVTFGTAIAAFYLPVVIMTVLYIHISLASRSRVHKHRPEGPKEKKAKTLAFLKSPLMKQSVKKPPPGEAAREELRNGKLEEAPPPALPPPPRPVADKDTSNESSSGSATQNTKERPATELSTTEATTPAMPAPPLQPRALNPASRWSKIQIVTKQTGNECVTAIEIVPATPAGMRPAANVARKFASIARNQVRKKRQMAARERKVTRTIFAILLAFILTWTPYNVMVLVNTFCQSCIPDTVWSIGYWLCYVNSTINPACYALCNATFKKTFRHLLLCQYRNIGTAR
Chain of Voltage-gated potassium channel subunit beta-2 (Rattus norvegicus) (P62483 whole entry, looked up): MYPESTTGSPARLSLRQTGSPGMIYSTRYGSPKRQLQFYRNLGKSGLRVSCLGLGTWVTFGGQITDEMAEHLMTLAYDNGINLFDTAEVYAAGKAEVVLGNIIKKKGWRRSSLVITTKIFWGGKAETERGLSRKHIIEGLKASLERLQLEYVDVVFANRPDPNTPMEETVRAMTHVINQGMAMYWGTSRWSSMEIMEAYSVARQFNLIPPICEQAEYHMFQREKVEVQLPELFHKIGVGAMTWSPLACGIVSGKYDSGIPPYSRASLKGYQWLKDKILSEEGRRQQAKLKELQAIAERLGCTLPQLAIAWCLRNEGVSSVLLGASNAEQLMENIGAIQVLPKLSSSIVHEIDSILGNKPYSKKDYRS
Chain of Dual specificity protein phosphatase 6 (Homo sapiens) (Q16828 whole entry, looked up): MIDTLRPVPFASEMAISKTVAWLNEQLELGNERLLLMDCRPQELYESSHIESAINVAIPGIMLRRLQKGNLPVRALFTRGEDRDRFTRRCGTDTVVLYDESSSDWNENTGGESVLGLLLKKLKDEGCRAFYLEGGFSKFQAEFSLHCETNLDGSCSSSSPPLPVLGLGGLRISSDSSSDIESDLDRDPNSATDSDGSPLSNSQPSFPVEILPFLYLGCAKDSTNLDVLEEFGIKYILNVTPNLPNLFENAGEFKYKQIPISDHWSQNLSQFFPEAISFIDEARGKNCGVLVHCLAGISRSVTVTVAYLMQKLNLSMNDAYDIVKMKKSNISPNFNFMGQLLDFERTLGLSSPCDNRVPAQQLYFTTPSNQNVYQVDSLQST
Chain of Alpha-2C adrenergic receptor (Homo sapiens) (P18825 whole entry, looked up): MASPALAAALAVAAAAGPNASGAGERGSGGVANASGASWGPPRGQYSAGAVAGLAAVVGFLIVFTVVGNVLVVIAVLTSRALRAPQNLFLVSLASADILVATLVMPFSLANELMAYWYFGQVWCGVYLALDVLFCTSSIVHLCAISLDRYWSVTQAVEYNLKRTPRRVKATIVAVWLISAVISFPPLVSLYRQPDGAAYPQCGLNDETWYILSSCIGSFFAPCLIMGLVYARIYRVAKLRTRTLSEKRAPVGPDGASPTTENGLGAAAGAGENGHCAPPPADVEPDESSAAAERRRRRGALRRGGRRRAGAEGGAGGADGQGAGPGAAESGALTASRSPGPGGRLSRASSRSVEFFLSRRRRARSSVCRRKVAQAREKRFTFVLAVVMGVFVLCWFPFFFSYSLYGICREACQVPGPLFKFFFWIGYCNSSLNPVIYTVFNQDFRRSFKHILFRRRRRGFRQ

## O=C(O)CC1Sc2nc3ccccc3n2C1=O (stereo not drawn)
[1]
  cell count: 532
  inhibition: -9% (inactive)
[2]
  inhibition of aggregation: -11.5% (inactive)
  nuclei count: 89%
[3]
  inhibition: -22.4% (inactive)
  nuclei count: 116%
[4]; [14]
  z-score: -0.312
[4]; [15]
  z-score: -0.637
[4]; [16]
  z-score: -0.43
[5]
  inhibition: 15.9% (inactive)
[6]
  fluorescence slope: -0.49 (inactive)
[7]
  NADPH fluorescence slope: -1.3e-05 (inactive)
[8]
  slope: 0.00572 (inactive)
[9]
  fluorescence slope: 0.00487 (inactive)
[10]
  outcome: inactive
[11]
  inhibition: 27.7% (inactive)
[12]
  inhibition: 13.8% (inactive)
[13]
  inhibition: 12.9% (inactive)

## CC(C(=O)O)c1ccc(-c2ccccc2)c(F)c1 (stereo not drawn)
[1]
  cell count: 557
  inhibition: -7.8% (inactive)
[2]
  inhibition of aggregation: -18.5% (inactive)
  nuclei count: 101%
[3]
  inhibition: -48.5% (inactive)
  nuclei count: 113%
[4]; [14]
  z-score: 2.7
[4]; [15]
  z-score: -2.89
[4]; [16]
  z-score: 0.18
[5]
  inhibition: 23.4% (inactive)
[6]
  fluorescence slope: -0.456 (inactive)
[7]
  NADPH fluorescence slope: -6e-05 (inactive)
[8]
  slope: 0.0055 (inactive)
[11]
  inhibition: 42.5% (inactive)
[12]
  inhibition: 18.5% (inactive)
[13]
  inhibition: 42.9% (inactive)

## Cc1c(C)c2cc(Cl)c(O)c(CN3CCCCC3)c2oc1=O
[1]
  cell count: 393
  inhibition: 1.3% (inactive)
[2]
  inhibition of aggregation: -11.8% (inactive)
  nuclei count: 100%
[3]
  inhibition: -14.6% (inactive)
  nuclei count: 124%
[4]; [14]
  z-score: 0.378
[4]; [15]
  z-score: -1.22
[4]; [16]
  z-score: -0.936
[5]
  inhibition: 5.26% (inactive)
[6]
  fluorescence slope: -0.198 (inactive)
[7]
  NADPH fluorescence slope: -2.2e-05 (inactive)
[8]
  slope: 0.00419 (inactive)
[11]
  inhibition: 20.3% (inactive)
[12]
  inhibition: 4.19% (inactive)
[13]
  inhibition: 6.59% (inactive)

## N#CCc1nc2c3c4c(sc3ncn2n1)CCCC4
[1]
  cell count: 436
  inhibition: -7.3% (inactive)
[2]
  inhibition of aggregation: -155% (inactive)
  nuclei count: 1.9%
[3]
  inhibition: -12.1% (inactive)
  nuclei count: 130%
[4]; [14]
  z-score: 0.106
[4]; [15]
  z-score: 1.08
[4]; [16]
  z-score: 0.152
[5]
  inhibition: 5.95% (inactive)
[6]
  fluorescence slope: -0.413 (inactive)
[7]
  NADPH fluorescence slope: -4.9e-05 (inactive)
[8]
  slope: 0.00471 (inactive)
[9]
  fluorescence slope: 0.00496 (inactive)
[10]
  outcome: inactive
[11]
  inhibition: 0.738% (inactive)
[12]
  inhibition: 5.18% (inactive)
[13]
  inhibition: -26.2% (inactive)

## CC(=O)Nc1ccc(-c2cc3ccccc3o2)cc1
[1]
  cell count: 572
  inhibition: -3.8% (inactive)
[2]
  inhibition of aggregation: -5.2% (inactive)
  nuclei count: 112%
[3]
  inhibition: 11% (inactive)
  nuclei count: 138%
[4]; [14]
  z-score: -0.412
[4]; [15]
  z-score: 2.18
[4]; [16]
  z-score: 0.0674
[5]
  inhibition: -0.233% (inactive)
[6]
  fluorescence slope: -0.468 (inactive)
[7]
  NADPH fluorescence slope: -0.00011 (inactive)
[8]
  slope: 0.00496 (inactive)
[9]
  fluorescence slope: 0.00556 (inactive)
[10]
  outcome: inactive
[11]
  inhibition: 17.4% (inactive)
[12]
  inhibition: -24.7% (inactive)
[13]
  inhibition: -112% (inactive)

## COCCNC(=O)c1c(N)n(CCC2=CCCCC2)c2nc3ccccc3nc12
[1]
  cell count: 661
  inhibition: -11.4% (inactive)
[2]
  inhibition of aggregation: -0.5% (inactive)
  nuclei count: 101%
[3]
  inhibition: -22.2% (inactive)
  nuclei count: 149%
[4]; [14]
  z-score: 1.39
[4]; [15]
  z-score: -1.83
[4]; [16]
  z-score: -0.195
[5]
  inhibition: 20.2% (inactive)
[6]
  fluorescence slope: -0.0792 (inactive)
[7]
  NADPH fluorescence slope: -5.5e-06 (inactive)
[8]
  slope: 0.00496 (inactive)
[9]
  fluorescence slope: 0.00724 (inactive)
[10]
  outcome: inactive
[11]
  inhibition: 25.3% (inactive)
[12]
  inhibition: 6.4% (inactive)
[13]
  inhibition: 8.21% (inactive)

## C=CCn1c(SCC(=O)c2ccccc2)nnc1-c1ccc2c(c1)OCO2
[1]
  cell count: 728
  inhibition: -2.4% (inactive)
[2]
  inhibition of aggregation: -1% (inactive)
  nuclei count: 92.4%
[3]
  inhibition: -60.6% (inactive)
  nuclei count: 117%
[4]; [14]
  z-score: 0.143
[4]; [15]
  z-score: 0.0826
[4]; [16]
  z-score: 1.39
[5]
  inhibition: -13.3% (inactive)
[6]
  fluorescence slope: -0.528 (inactive)
[7]
  NADPH fluorescence slope: -3.6e-05 (inactive)
[8]
  slope: 0.00455 (inactive)
[9]
  fluorescence slope: 0.00674 (inactive)
[10]
  outcome: inactive
[11]
  inhibition: -7.63% (inactive)
[12]
  inhibition: -8.67% (inactive)
[13]
  inhibition: -3.99% (inactive)

## CC(NC(=O)NCCCC(=O)O)(C(F)(F)F)C(F)(F)F
[1]
  cell count: 582
  inhibition: -3.7% (inactive)
[2]
  inhibition of aggregation: 8.7% (inactive)
  nuclei count: 98.1%
[3]
  inhibition: -76% (inactive)
  nuclei count: 122%
[4]; [14]
  z-score: -0.792
[4]; [15]
  z-score: -0.179
[4]; [16]
  z-score: 1.85
[5]
  inhibition: -2.09% (inactive)
[6]
  fluorescence slope: -0.428 (inactive)
[7]
  NADPH fluorescence slope: -1.9e-05 (inactive)
[8]
  slope: 0.00567 (inactive)
[9]
  fluorescence slope: 0.00478 (inactive)
[10]
  outcome: inactive
[11]
  inhibition: 11.9% (inactive)
[12]
  inhibition: 18.9% (inactive)
[13]
  inhibition: 21.7% (inactive)

## CCS(=O)(=O)CCn1c([N+](=O)[O-])cnc1C
[1]
  cell count: 637
  inhibition: 5.5% (inactive)
[2]
  inhibition of aggregation: 9.6% (inactive)
  nuclei count: 97.3%
[3]
  inhibition: -68.3% (inactive)
  nuclei count: 110%
[4]; [14]
  z-score: 0.704
[4]; [15]
  z-score: 2.39
[4]; [16]
  z-score: 0.14
[5]
  inhibition: 27.9% (inactive)
[6]
  fluorescence slope: -0.507 (inactive)
[7]
  NADPH fluorescence slope: -8.1e-05 (inactive)
[8]
  slope: 0.00495 (inactive)
[9]
  fluorescence slope: 0.00503 (inactive)
[10]
  outcome: inactive
[11]
  inhibition: 19% (inactive)
[12]
  inhibition: -12.7% (inactive)
[13]
  inhibition: -11.5% (inactive)

Source: PubChem BioAssay
